Active and inactive are the calls of the source. Calls come from the whole dose curve; as a rule, active = well fitted curve in the direction sought with a large enough effect; inconclusive = small, poorly fitted or top-dose-only effect, or effect the other way, or another doubt; inactive = no such curve, though single readings can be large or run the other way.

The assay in a line: Inducers of the Endoplasmic Reticulum Stress Response (ERSR) in human glioma: Validation (AID 504836). The settings on record: human glioma cells, ER stress response reporter; series mostly up to 38.3 µM. The source says: Primary protein unfolding takes place for many diseases, including diabetes and hypoxia, , and triggers a reaction in the cells called ER stress response (ERSR). ). ERSR is designed as a repair mechanism, but ultimately leads to cell death via apoptosis if conditions triggering protein unfolding persist (1). The molecular clue to ERSR activation is the enhancement of the expression of key molecular chaperones, including the glucose regulated protein (GRP) 78. GRP78 is the main sensor for protein folding and the main actuator of the ERSR.
In a collaboration between the Southern Research Institute and the NIH Chemical Genomics Center, a cell based screen was developed that reliably uses GRP78 as a sensor to identify small molecules as inducers of ERSR. In resting conditions, GRP78 binds proteins and acts as a natural repressor. Once unfolded proteins are present in the ER, GRP78 releases some of the repressors and binds to the unfolded proteins. The release of the repressors executes the ERSR program. Using a human glioma cell line in a miniaturized, luminescent format, a high-throughput screen was developed to identify actuators of the ERSR.
(1) Soboloff, J. and S. A. Berger (2002). "Sustained ER Ca2+ depletion suppresses protein synthesis and induces activation-enhanced cell death in mast cells." J Biol Chem 277(16): 13812-20.
NIH Chemical Genomics Center [NCGC]
NIH Molecular Libraries Probe Centers Network [MLPCN]
Assay Submitter (PI): Maurizio Grimaldi, Southern Research Institute
Stable transfected human glioma cell line, U87-MG, are dispensed at density 1000 cells/well into Greiner white solid bottom 1536-well assay plates. Compounds are transferred via Kalypsys pin tool equipped with 1536-pin array (10nl slotted pins, V&P Scientific, San Diego, CA). The assay plates will be incubated for 16 hours and developed by adding appropriate quantities of the Promega Bright Glo reagent. The plates will be incubated at room temperature for 10 minutes prior to being transferred into a ViewLux high-throughput CCD imager (PerkinElmer), wherein end-point measurements of luminescence are acquired.
As to `NC(N)=NC(N)=Nc1cccc(Cl)c1`, the call was inactive. In the case of `O=c1cc(-c2ccccc2)[nH]c2nc(Cl)ccc12`, the call was inactive. For the molecule `C[C@H](O)C(=O)C1=Nc2c(nc(N)[nH]c2=O)NC1`, the result was inactive. Consider `CN1C2CCC1CC(OC(=O)c1c[nH]c3ccccc13)C2` (stereo not given), for which the molecule was classed as inactive.

On to `NCCCCN`, for which the molecule was called inactive. For the molecule `COc1cc(CC(=O)O)ccc1O`, the result was inactive. The value for `C[C@]12C=CC(=O)C=C1CC[C@@H]1C2=CC[C@]2(C)[C@@H](C(=O)CN3CCN(c4cc(N5CCCC5)nc(N5CCCC5)n4)CC3)CC[C@@H]12` was “inactive”; that for `Nc1nc2[nH]c(=O)cnc2c(=O)[nH]1` was “inactive”; that for `CC(=O)O[C@H]1Cc2ccccc2N(C(N)=O)c2ccccc21` was “inactive”.

Consider `Cc1cccc(C(=O)NCN2CCN(c3ccccc3C#N)CC2)c1`, for which the molecule was called inactive. The value for `N#C/C(=C\c1ccc(O)c(O)c1)C(=O)Nc1ccccc1` was “inactive”. Consider `NC(=O)c1ccccc1`, for which the call was inactive. For `O=C(Nc1cccc(C(=O)Nc2ccc(S(=O)(=O)O)c3cc(S(=O)(=O)O)cc(S(=O)(=O)O)c23)c1)Nc1cccc(C(=O)Nc2ccc(S(=O)(=O)O)c3cc(S(=O)(=O)O)cc(S(=O)(=O)O)c23)c1`, the molecule was called inactive. Regarding `NO`, the molecule was called inactive. Regarding `CC(=O)NCCc1c[nH]c2ccc(O)cc12`, the result was inactive.

Turning to `Nc1ncnc2c1ncn2C1CCCC1`, the call was inactive.

As to `C[C@](Cc1ccc(O)c(O)c1)(NN)C(=O)O`, the outcome was inactive.

For `Cc1cc(Cn2cnc3c2C[C@@H](C(=O)O)N(C(=O)C(c2ccccc2)c2ccccc2)C3)ccc1N`, the molecule was called inactive. As to `O=C(O)c1cc2cc(Cc3cccnc3)ccc2o1`, the result was inactive. With `O=C(O)/C=C/c1cnc[nH]1`, the outcome was inactive. With `CNC(=O)c1cc2c(cn1)[nH]c1ccccc12`, the molecule was classed as inactive.

For the molecule `Cc1cc(O)c2c(c1)C(=O)c1cc(O)cc(O)c1C2=O`, the outcome was inactive. The result for `CC(C)NC[C@H](O)COc1cccc2ccccc12` reads “inactive”; that for `NC(C(=O)N[C@@H]1C(=O)N2C(C(=O)O)=C(Cl)CS[C@H]12)c1ccccc1` (stereo not given in full), “inactive”; that for `N[C@@H](Cn1ccc(=O)c(O)c1)C(=O)O`, “inactive”. `CCNC(=O)[C@H]1O[C@@H](n2cnc3c(N)nc(NCCc4ccc(CCC(=O)O)cc4)nc32)[C@H](O)[C@@H]1O`: the molecule was called inactive. The result for `Cn1c(=O)[nH]c2ncn(C)c2c1=O` reads “inactive”; that for `CCOC(=O)N1CCN(/[N+]([O-])=N/Oc2ccc([N+](=O)[O-])cc2[N+](=O)[O-])CC1`, “inactive”; that for `CCCC(=O)NCCc1c2n(c3ccc(OC)cc13)CCCc1ccccc1-2`, “inactive”. The result for `CC(C)NCC(O)COc1cccc2ccccc12` (stereo not given) reads “inactive”.

With `C=CC(C)=C[C@@]1(C)SC(=O)C(C)=C1O`, the molecule was classed as inactive.

On to `NCC(O)c1ccc(O)c(O)c1` (stereo not given), for which the outcome was inactive. For `COc1ccccc1N1CCN(CCN(C(=O)C2CCCCC2)c2ccccn2)CC1`, the result was inactive. For `NCC(O)C1CCCCCCC1` (stereo not given), the molecule was classed as inactive.

As for `O=C(O)c1cc2cc(F)ccc2[nH]1`, the molecule was called inactive. On to `CCCn1c(=O)[nH]c(=O)c2[nH]cnc21`, for which the call was inactive. For the molecule `Nc1ccc(-c2nc3ccc(-c4nc5ccc(N)cc5[nH]4)cc3[nH]2)cc1`, the call was inactive. For the molecule `Nc1ncnc2c1ncn2[C@@H]1O[C@H](COP(=O)(O)OP(=O)(O)OP(=O)(O)OP(=O)(O)OC[C@@H]2O[C@H](n3cnc4c(N)ncnc43)[C@@H](O)[C@H]2O)[C@@H](O)[C@H]1O`, the result was inactive.

With `CCCCS(=N)(=O)CCC(N)C(=O)O` (stereo not given), the call was inactive. Turning to `O=C(O)/C=C/C(O)c1ccc(Cl)cc1` (stereo not given), the outcome was inactive.

These data come from PubChem BioAssay (NCATS).
